Laboratory results from PubChem BioAssay (EPA / NIEHS).
“And” between values parts separate entries of the source, which are not always exact repeats. Equal values may be shown once. Records with an inconclusive call do not appear. Some structures have more than one record in an assay (separate samples or runs), and their calls can disagree. The source made the active and inactive calls. The calls were made as follows, unless noted: active = hit-call score of the fitted dose curve at least 0.9, where 1 is the maximum; inactive = score below 0.9.

Legend:
[1] = CCTE_Shafer_MEA_dev_network_spike_number: CCTE's Neural Network Formation Assay for Number of Network Spikes, Shafer Lab (AID 2284048);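 also: synchronized bursts across electrodes counted on days 5 7 9 12 and integrated as AUC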;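 as to AC50: fit as a loss of signal meaning fewer network spikes than DMSO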
Outline: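 Developing networks of primary rat cortical neurons are treated over 12 days starting at plating, with media and compound fully replaced on DIV 5 and 9. Network spike counts from four recording days are integrated as trapezoidal AUC.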

[2] = CCTE_Shafer_MEA_dev_spike_duration_mean: CCTE's Neural Network Formation Assay for Mean Spike Duration, Shafer Lab (AID 2284051);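 also: mean network spike duration pooled as area under curve over DIV 5 to 12 recordings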;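 as to AC50: potency for a decrease in mean network spike duration versus DMSO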
Outline: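 Rat cortical primary cultures, 48-well MEA (16 electrodes/well); compound from plating, renewed DIV 5, 9. Network spike duration (AxIS adaptive detector) recorded DIV 5/7/9/12, combined as trapezoidal AUC; loss direction vs DMSO.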

[3] = CCTE_Shafer_MEA_dev_network_spike_duration_std: CCTE's Neural Network Formation Assay for Standard Deviation of Network Spike Duration, Shafer Lab (AID 2284052);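 also: area under curve of spike duration SD across recording days 5 to 12; hits are decreases in network spike duration SD versus DMSO vehicle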
Outline: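 Rat cortical cultures, 1.5 x 10^5 cells/well, exposed continuously from plating to DIV 12 with media/compound renewal at DIV 5, 9. Spontaneous activity recorded DIV 5/7/9/12, AxIS adaptive spike detector; AUC across days; negative direction vs DMSO.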

[4] = CCTE_Shafer_MEA_dev_per_network_spike_spike_number_mean: CCTE's Neural Network Formation Assay for Mean Number of Spikes in a Network Spike, Shafer Lab (AID 2284053);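 as to AC50: fitted as decrease in spikes per network spike relative to DMSO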
Outline: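 Rat cortical primary cultures on 48-well MEA; compound from day 0, re-dosed with full media change DIV 5, 9. Recorded DIV 5, 7, 9, 12; spikes in 0.05 s window at network-spike peak ÷ total network spikes; AUC; loss vs DMSO.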

[5] = CCTE_Shafer_MEA_dev_per_network_spike_spike_percent: CCTE's Neural Network Formation Assay for Percent of Spikes in a Network Spike, Shafer Lab (AID 2284054)
Outline: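 Rat primary cortical cultures, 1.5 x 10^5 cells/well on MEA. Continuous compound exposure d0–12, medium/compound renewed DIV 5, 9. Network-spike spike % (0.05 s peak window), AUC over 4 recordings, DMSO baseline.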

[6] = CCTE_Shafer_MEA_dev_LDH: CCTE's Lactate Dehydrogenase Assay for Cytotoxicity in the Neural Network Formation Assay, Shafer Lab (AID 2284068; active = hit-call score of the fitted dose curve at least 0.9, where 1 is the maximum;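 also: exposure for twelve days from plating with re-dosing on DIV 5 and 9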)
Outline: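 Rat cortical primary neurons, MEA culture; dosing day 0–12, full medium plus compound exchange DIV 5, 9. Read-out: LDH enzyme activity, spectrophotometric. DMSO = negative control/baseline; signal loss → cytotoxicity.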

[7] = CCTE_Shafer_MEA_acute_AB: CCTE's Alamar Blue Assay for Cytotoxicity in the Neural Acute Assay, Shafer Lab (AID 2284069; active = hit-call score of the fitted dose curve at least 0.9, where 1 is the maximum;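 also: active compounds lower the viability signal compared with DMSO wells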)
Outline: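 Read-out: resazurin fluorescence (ex 544, em 590 nm) after CTB reagent at 1:6 dilution in fresh media. Cells: primary rat cortical neuron networks, DIV 13 or 15, chemically exposed on MEA plates; DMSO as negative control/baseline.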

[8] = CCTE_Shafer_MEA_dev_AB: CCTE's Alamar Blue Assay for Cytotoxicity in the Neural Network Formation Assay, Shafer Lab (AID 2284083; active = hit-call score of the fitted dose curve at least 0.9, where 1 is the maximum;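 also: resazurin reduction fluorescence as viability of cultured neurons; twelve days of exposure from plating with re-dosing on DIV 5 and 9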)
Outline: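 Rat cortical primary cultures, 1.5 x 10^5 cells/well on MEA; continuous compound exposure over 12 days of network development, re-dosed with full medium change DIV 5 and 9. Alamar Blue fluorescence; loss of signal = cytotoxicity vs DMSO baseline.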

DIO2 (gene 1734) = test: CCTE_GLTED_hDIO2: CCTE's human Deiodinase 2 (DIO2) Inhibition Assay, Great Lakes Toxicology and Ecology Division (GLTED) Lab (AID 2284050; active = hit-call score of the fitted dose curve at least 0.9, where 1 is the maximum)
Outline: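 In this cell-free test, chemicals are exposed to human deiodinase type 2 for 3 hours. Released iodide is determined spectrophotometrically via the Sandell-Kolthoff method, and signal loss relative to DMSO is fitted.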

DIO3 (gene 1735) = test: CCTE_GLTED_hDIO3: CCTE's human Deiodinase 3 (DIO3) Inhibition Assay, Great Lakes Toxicology and Ecology Division (GLTED) Lab (AID 2284055; active = hit-call score of the fitted dose curve at least 0.9, where 1 is the maximum;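 also: potency is for inhibition seen as loss of released iodide signal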)
Outline: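 Enzyme activity is tracked as iodide release from substrate by recombinant human DIO3 over 3 h with chemical present. A second Sandell-Kolthoff step converts iodide to an absorbance signal, fitted relative to DMSO.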

Measured: AC50

CO/C=C(/C(=O)OC)c1ccccc1COc1cccc(C(F)(F)F)n1
inactive: [7]
active: [1] 179 nM and 398 nM | [2] 212 nM and 454 nM | [3] 246 nM and 245 nM | [4] 218 nM and 739 nM | [5] 245 nM and 751 nM | [6] 122 nM and 665 nM | [8] 856 nM and 1.12 µM

c1cc2ccc3cccc4ccc(c1)c2c34
not listed: [7] | DIO2 (gene 1734) | DIO3 (gene 1735)
inactive: all other assays above

CCCCCCCCCc1ccc(O)cc1
inactive: [7]
active: DIO2 (gene 1734) 136 µM | DIO3 (gene 1735) 17.4 µM

CCC(C)(CC)c1cc(NC(=O)c2c(OC)cccc2OC)on1
inactive: [7]

Clc1ccc(C(c2ccccc2Cl)C(Cl)(Cl)Cl)cc1 (stereo unspecified)
active: [1] 2.71 µM | [2] 2.76 µM | [4] 0.215 µM | [5] 0.708 µM | [6] 2.38 µM | [8] 6.13 µM
inactive: [3]

CCOP(=S)(OCC)SCSC(C)(C)C
inactive: [1] | [3]
active: [1] 18.9 µM | [2] 13.9 µM and 21.9 µM | [3] 16.2 µM | [4] 23.4 µM and 17.1 µM | [5] 23.1 µM and 28.7 µM | [6] 15.1 µM and 29.5 µM | [8] 18.7 µM and 82.5 µM

ClC1=C(Cl)[C@]2(Cl)[C@@H]3[C@H]4C[C@H]([C@@H]5O[C@H]45)[C@@H]3[C@@]1(Cl)C2(Cl)Cl
not listed: [8] | DIO2 (gene 1734) | DIO3 (gene 1735)
inactive: all other assays above

COc1ccc(O)c(C(C)(C)C)c1
not listed: [8] | DIO2 (gene 1734) | DIO3 (gene 1735)
inactive: all other assays above

NS(=O)(=O)C(F)(F)C(F)(F)C(F)(F)C(F)(F)C(F)(F)C(F)(F)C(F)(F)C(F)(F)F
inactive: [1] | [2] | [3] | [4] | [5] | [8]
active: [2] 23.3 µM | [4] 15 µM | [5] 4.59 µM | [6] 27.6 µM and 23.6 µM | [8] 24 µM

O=C(O)C(F)(F)C(F)(F)C(F)(F)C(F)(F)C(F)(F)C(F)(F)C(F)(F)C(F)(F)F
active: DIO2 (gene 1734) 46.1 µM
not listed: [7] | [8] | DIO3 (gene 1735)
inactive: all other assays above

COS(=O)(=O)OC
inactive: [7]

Clc1ccc(C(Cl)(Cl)Cl)cc1
inactive: [7]
active: DIO2 (gene 1734) 61.7 µM | DIO3 (gene 1735) 73.1 µM

CCSC(=O)N(CC)C1CCCCC1
inactive: [7]

CCC(C)(c1ccc(O)cc1)c1ccc(O)cc1
active: [2] 10 µM
not listed: [6] | DIO2 (gene 1734) | DIO3 (gene 1735)
inactive: all other assays above

O=S(=O)(O)C(F)(F)C(F)(F)C(F)(F)C(F)(F)F
inactive: [1] | [2] | [3] | [4] | [5] | [6]
active: [2] 50 µM | [4] 14.2 µM

C=CC(N)=O
not listed: DIO2 (gene 1734) | DIO3 (gene 1735)
inactive: all other assays above

CC#Cc1cc(C)nc(Nc2ccccc2)n1
inactive: [7]
active: DIO2 (gene 1734) 22.2 µM | DIO3 (gene 1735) 3.73 µM

O=C(NC(=O)c1c(F)cccc1F)Nc1cc(Cl)c(OC(F)(F)C(F)F)c(Cl)c1
inactive: [7]

CN(C)CCO
inactive: [7]

ClC(Cl)=C(c1ccc(Cl)cc1)c1ccc(Cl)cc1
inactive: [7]
active: [1] 1.23 µM | [2] 3.8 µM | [4] 3.63 µM | [5] 3.83 µM | [6] 5.14 µM | [8] 6.02 µM

CCCCCCCCCC[N+](C)(C)CCCCCCCCCC
active: DIO2 (gene 1734) 62.7 µM | DIO3 (gene 1735) 3.56 µM | [7] 20 µM

O=C(O)C(F)(F)C(F)(F)C(F)(F)C(F)(F)C(F)(F)C(F)(F)C(F)(F)C(F)(F)C(F)(F)F
active: DIO2 (gene 1734) 100 µM and 71.6 µM | DIO3 (gene 1735) 89.4 µM and 74.2 µM

CCCN(CCC)N=O
inactive: [7]

O=C(O)C(F)(F)C(F)(F)C(F)(F)C(F)(F)C(F)(F)F
not listed: [8] | DIO2 (gene 1734) | DIO3 (gene 1735)
inactive: all other assays above

Oc1ccc(C(c2ccc(O)cc2)(C(F)(F)F)C(F)(F)F)cc1
inactive: [1] | [2] | [3] | [4] | [5] | [7] | [8]
active: DIO2 (gene 1734) 128 µM | [2] 9.95 µM | DIO3 (gene 1735) 136 µM | [6] 10 µM and 13.1 µM | [8] 16 µM

CC(c1ccc(O)cc1)(c1ccc(O)cc1)c1ccc(O)cc1
inactive: [7]

ClC1=C(Cl)[C@]2(Cl)[C@@H]3[C@@H]4C[C@@H]([C@H]5O[C@@H]45)[C@@H]3[C@@]1(Cl)C2(Cl)Cl
inactive: [4] | [7]
active: [1] 0.492 µM | [2] 23.9 µM | [3] 3.38 µM | [5] 15 µM | [6] 11.3 µM | [8] 22.4 µM

O=S(=O)(O)C(F)(F)C(F)(F)C(F)(F)C(F)(F)C(F)(F)C(F)(F)F
not listed: [7] | DIO2 (gene 1734) | DIO3 (gene 1735)
inactive: all other assays above

ClC1=C(Cl)[C@]2(Cl)[C@@H]3[C@@H](Cl)[C@H]4O[C@H]4[C@@H]3C1(Cl)C2(Cl)Cl
active: [1] 2.98 µM | [2] 25.9 µM | [4] 27.1 µM | [5] 26.1 µM | [6] 22.5 µM | [8] 23.9 µM
inactive: [3] | [7]
